The source of these data is PubChem BioAssay (NCI).

The structures appear in SMILES notation. The panel holds about 83,000 compounds, 20% with a hit somewhere; the sample as a whole holds those more often.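 Note: values are percent growth. 100 is the growth of untreated cells, values between 100 and 0 indicate rising inhibition; between -100 and 0 indicates cell death.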 A number with no mark means an inactive call. The source made the active and inactive calls. The calls were made as follows: active = growth percent below 10; inactive = the rest.

Test systems include HCT-15 colon; HT29 colon; SNB-75 CNS; SNB-19 CNS; U251 CNS; PC-3 prostate; SK-MEL-5 melanoma; UACC-62 melanoma; LOX IMVI melanoma; SK-MEL-28 melanoma; SK-MEL-2 melanoma; EKVX NSCLC; SN12C renal; UO-31 renal; TK-10 renal; ACHN renal; CAKI-1 renal; CCRF-CEM leukemia; MOLT-4 leukemia; A498 renal.
Holding throughout (test): NCI-60 one-dose screen, 48 h (100 = growth as untreated, 0 = no growth, -100 = all killed)
Details in all cases: 10 µM unless noted

In the case of `O=C1/C(=C\c2cn(Cc3ccccc3)c3ccc(Br)cc23)c2ccccc2N1c1c(Cl)cccc1Cl`, the growth in the assay on HCT-15 colon is 102%; in the assay with HT29 colon, 101%; in the assay with SNB-75 CNS, 76.4%; with SNB-19 CNS, 90.9%; in the assay with U251 CNS, 96.4%; in the assay on PC-3 prostate, 78%. Moreover, the growth was 104% in the assay with SK-MEL-5 melanoma; 98.4% in the assay with UACC-62 melanoma; 88.8% in the assay with LOX IMVI melanoma; 107% in the assay with SK-MEL-28 melanoma; 101% in the assay with SK-MEL-2 melanoma; 89.2% in the assay on EKVX NSCLC. The growth in the assay on SN12C renal was 97.7%; in the assay with UO-31 renal, 87.3%; in the assay with TK-10 renal, 102%; in the assay on ACHN renal, 104%; in the assay with CAKI-1 renal, 83%; in the assay on CCRF-CEM leukemia it was 96.8%. Also, the growth in the assay with MOLT-4 leukemia is 95.8%.
As to `O=C(O)/C=C\C(=O)N1C/C(=C\c2ccccc2Cl)C(=O)/C(=C/c2ccccc2Cl)C1`, the growth in the assay on HCT-15 colon was -48.8% (active); in the assay on HT29 colon, -78.1% (active); in the assay on SNB-75 CNS it was -10.3% (active); in the assay on SNB-19 CNS, -52.7% (active); in the assay with U251 CNS it was -75.2% (active); in the assay with PC-3 prostate it was 16.7%. Moreover, the growth is -54.1% (active) in the assay with SK-MEL-5 melanoma; -60.3% (active) in the assay on UACC-62 melanoma; -69.3% (active) with LOX IMVI melanoma; -39.6% (active) in the assay on SK-MEL-28 melanoma; 37% in the assay on SK-MEL-2 melanoma; 40.1% in the assay with EKVX NSCLC. The growth in the assay on SN12C renal was -30.7% (active); with UO-31 renal, -64.9% (active); with TK-10 renal, 0.472% (active); with ACHN renal, 20.3%; in the assay with CAKI-1 renal, 0.997% (active); with CCRF-CEM leukemia, 3.66% (active). In the assay on MOLT-4 leukemia, the growth is 4.86% (active).
Consider `CN1C(=O)N(C)[C@H]2NC(NN)=N[C@H]21`, for which the growth is 103% in the assay with HCT-15 colon; 105% in the assay with HT29 colon; 80.9% with SNB-75 CNS; 106% in the assay with SNB-19 CNS; 98.7% in the assay on U251 CNS; 96.3% in the assay with PC-3 prostate. The growth in the assay with SK-MEL-5 melanoma is 101%; in the assay with UACC-62 melanoma, 101%; with LOX IMVI melanoma, 97.8%; in the assay on SK-MEL-28 melanoma it was 101%; in the assay on SK-MEL-2 melanoma, 108%; with EKVX NSCLC, 99.1%. For the same compound, the growth with SN12C renal was 99.8%; in the assay on UO-31 renal it was 93.5%; in the assay on TK-10 renal, 97.4%; in the assay with ACHN renal it was 104%; in the assay with CAKI-1 renal, 89.2%; in the assay on A498 renal it was 97.9%. Besides, in the assay with MOLT-4 leukemia, the growth is 101%.
On to `CS(=O)(=O)Nc1cc(-c2ccc3ncnc(Nc4ccc5[nH]ncc5c4)c3c2)cnc1Cl`, for which the growth with HCT-15 colon is 79.4%; in the assay on HT29 colon, 80.9%; in the assay with SNB-75 CNS it was 15.5%; in the assay with SNB-19 CNS it was 68.7%; in the assay on U251 CNS it was 64.9%; in the assay on PC-3 prostate it was 76.8%. Also, the growth in the assay with SK-MEL-5 melanoma is 81%; in the assay with UACC-62 melanoma it was 58.9%; in the assay on LOX IMVI melanoma it was 66.2%; in the assay on SK-MEL-28 melanoma, 50.8%; in the assay on SK-MEL-2 melanoma, 63.1%; in the assay with EKVX NSCLC, 62.3%. Besides, the growth in the assay with SN12C renal was 67.8%; in the assay with UO-31 renal it was 64.1%; in the assay with TK-10 renal, 65.6%; with ACHN renal it was 83.8%; with CAKI-1 renal, 51.9%; in the assay on A498 renal it was 24.5%. For the same compound, in the assay with MOLT-4 leukemia, the growth is 75.3%.
As to `O=C1CCC(NC(=S)Nc2ccccc2)N1` (stereo unspecified), the growth was 113% in the assay on HCT-15 colon; 98.3% with HT29 colon; 113% with SNB-75 CNS; 100% in the assay with SNB-19 CNS; 104% in the assay on U251 CNS; 102% with PC-3 prostate. The growth is 106% in the assay with SK-MEL-5 melanoma; 99.9% in the assay with UACC-62 melanoma; 97.5% in the assay on LOX IMVI melanoma; 108% with SK-MEL-28 melanoma; 103% in the assay on SK-MEL-2 melanoma; 117% with EKVX NSCLC. In addition, the growth is 97.4% in the assay on SN12C renal; 95.3% in the assay with UO-31 renal; 101% in the assay with TK-10 renal; 109% in the assay with ACHN renal; 106% with CAKI-1 renal; 97.2% in the assay with CCRF-CEM leukemia.
Take `O=C(/C=C\c1ccc(OCCCCCC[P+](c2ccccc2)(c2ccccc2)c2ccccc2)cc1)c1ccc2c(c1)OCCO2`: the growth is 22% with HCT-15 colon; -17.5% (active) in the assay with HT29 colon; -40.4% (active) in the assay with SNB-75 CNS; 16.2% with SNB-19 CNS; -58.5% (active) in the assay with U251 CNS; 6.58% (active) in the assay with PC-3 prostate. For the same compound, the growth with SK-MEL-5 melanoma is -98.3% (active); in the assay with UACC-62 melanoma it was -18.1% (active); in the assay on LOX IMVI melanoma, -68.2% (active); in the assay with SK-MEL-28 melanoma it was -0.666% (active); with SK-MEL-2 melanoma, -42.9% (active); in the assay with EKVX NSCLC, 23.9%. Besides, the growth is 2.08% (active) with SN12C renal; 4.82% (active) with UO-31 renal; -9.1% (active) in the assay on TK-10 renal; 5.03% (active) in the assay on ACHN renal; 2.91% (active) in the assay on CAKI-1 renal; -30% (active) in the assay on A498 renal. For the same compound, the growth with MOLT-4 leukemia is -20.6% (active).
Turning to `C=C1C(=O)O[C@H]2[C@H]1CC/C(COC(=O)NCCc1c[nH]c3ccc(Cl)cc13)=C\CC[C@@]1(C)O[C@@H]21`, the growth was -66.6% (active) in the assay on HCT-15 colon; -73.6% (active) in the assay with HT29 colon; -54.6% (active) with SNB-75 CNS; 32.4% with SNB-19 CNS; -41.4% (active) in the assay on U251 CNS; 1.04% (active) with PC-3 prostate. For the same compound, the growth in the assay with SK-MEL-5 melanoma is -15.2% (active); with UACC-62 melanoma it was -51.7% (active); in the assay with LOX IMVI melanoma, -82.4% (active); in the assay on SK-MEL-28 melanoma, -71.9% (active); with SK-MEL-2 melanoma, -3.3% (active); in the assay with EKVX NSCLC, -85.8% (active). Further, the growth was -70.1% (active) with SN12C renal; -99.7% (active) in the assay on UO-31 renal; -97.2% (active) in the assay with TK-10 renal; -100% (active) with ACHN renal; -100% (active) in the assay with CAKI-1 renal; -18.3% (active) in the assay with CCRF-CEM leukemia. In addition, the growth with MOLT-4 leukemia was -6.88% (active).
On to `COc1ccc(-c2c[nH]c(C(=O)O)c2-c2cc(OC)c3c(c2OC)OCO3)cc1`, for which the growth with HCT-15 colon was 103%; in the assay with HT29 colon, 110%; in the assay on SNB-75 CNS, 91.6%; in the assay on SNB-19 CNS, 101%; in the assay with U251 CNS, 104%; in the assay on PC-3 prostate, 103%. The growth in the assay with SK-MEL-5 melanoma was 102%; in the assay with UACC-62 melanoma, 95.4%; in the assay on LOX IMVI melanoma, 95.4%; in the assay on SK-MEL-28 melanoma, 104%; in the assay with SK-MEL-2 melanoma it was 109%; in the assay with EKVX NSCLC, 105%. Also, the growth in the assay on SN12C renal was 99.9%; with UO-31 renal it was 90.3%; in the assay on TK-10 renal, 116%; with ACHN renal, 100%; with CAKI-1 renal, 86.4%; in the assay on A498 renal, 95%. The growth in the assay on MOLT-4 leukemia is 102%.
